# Measurements taken from PubChem BioAssay (NCI).
# This is part of a sample that, as a whole, favours compounds with a hit. Of some 83,000 tested, about 20% had one in any assay.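 A percent growth of 40 corresponds to 60% growth inhibition; 0 means no net growth; -100 means all cells died. Active threshold: below 10.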 Values without a mark were called inactive. Activity calls are given as the source filed them.
# Experiments:
# Assay in all cases: NCI-60 one-dose screen, 48 h (100 = growth as untreated, 0 = no growth, -100 = all killed)
# NCI-H23 lung = details: 10 µM unless noted
# NCI-H226 lung = details: 10 µM unless noted
# NCI-H322M lung = details: 10 µM unless noted
# NCI-H460 lung = details: 10 µM unless noted
# NCI-H522 lung = details: 10 µM
# A549/ATCC NSCLC = details: 10 µM unless noted
# 786-0 renal = details: 10 µM unless noted
# COLO 205 colon = details: 10 µM unless noted
# DU-145 prostate = details: 10 µM unless noted
# K-562 leukemia = details: 10 µM unless noted
# MDA-MB-231 breast = details: 10 µM unless noted
# RXF 393 renal = details: 10 µM unless noted
# SF-268 CNS = details: 10 µM unless noted
# SF-295 CNS = details: 10 µM unless noted
# SF-539 CNS = details: 10 µM unless noted
# UACC-257 melanoma = details: 10 µM unless noted
# M14 melanoma = details: 10 µM unless noted
# HOP-92 NSCLC = details: 10 µM
# MALME-3M melanoma = details: 10 µM unless noted
SMILES,growth (NCI-H23 lung),growth (NCI-H226 lung),growth (NCI-H322M lung),growth (NCI-H460 lung),growth (NCI-H522 lung),growth (A549/ATCC NSCLC),growth (786-0 renal),growth (COLO 205 colon),growth (DU-145 prostate),growth (K-562 leukemia),growth (MDA-MB-231 breast),growth (RXF 393 renal),growth (SF-268 CNS),growth (SF-295 CNS),growth (SF-539 CNS),growth (UACC-257 melanoma),growth (M14 melanoma),growth (HOP-92 NSCLC),growth (MALME-3M melanoma)
COc1ccc(/C=C2\SC(=O)N(Cc3cc(=O)oc4ccc(OC)cc34)C2=O)cc1,71.6%,67.9%,84.9%,94.1%,77.9%,96.4%,83.9%,111%,91.3%,54.2%,83.1%,110%,88.8%,82.7%,89.6%,100%,92.7%,,
COc1cc(-c2cc3cnccc3c3nc(N)c4ccncc4c23)cc(OC)c1OC,64.3%,56.1%,58.7%,54.9%,57.1%,42.5%,24.8%,,62.3%,24.1%,42.9%,8.24% (active),49.4%,67.3%,38%,92.2%,68.1%,-0.882% (active),59.8%
CCOC(=O)NNc1[nH]c(-c2ccc(OC)cc2)cc1C#N,88.9%,101%,79.4%,99.1%,76%,100%,94.8%,14.5%,108%,68.9%,89.8%,96%,103%,111%,94.3%,92.5%,,,
COc1ccc(-c2nc(SCC(C)C)nc(Nc3ccccc3)c2C#N)cc1,86.3%,83%,70.8%,18.7%,88.3%,48%,51.9%,,100%,82.1%,93.5%,98.8%,87.9%,77.1%,70.5%,83.8%,95.8%,88%,96%
COC(=O)Nc1nc2ccc(C(=O)c3ccccc3N(C)C3COC3)cc2[nH]1,54.4%,49.6%,49.5%,13.5%,13.1%,42.4%,34.4%,,33.7%,,55.2%,,45.7%,14.3%,9.06% (active),37.9%,12.8%,41.1%,58.8%
COC1=CC(c2ccc[nH]2)=N/C1=C\c1[nH]c(C)c(C(=O)CCCCC(=O)NC(C)(C)C)c1C,40.6%,37.3%,45.7%,5.36% (active),-28.1% (active),11.4%,,44.4%,51.5%,53.5%,-19.2% (active),-47.1% (active),60.2%,24%,63.1%,75.7%,,3% (active),48.7%
CCS(=O)(=O)OCCO[C@H]1Cc2cc3ccc(=O)oc3cc2OC1(C)C,105%,98.4%,111%,105%,89.1%,97.3%,106%,,103%,,115%,,98.9%,101%,100%,97.8%,104%,103%,105%
Nc1ccc(S(=O)(=O)Nc2cc(F)cc(F)c2)cc1,111%,104%,114%,110%,94.9%,119%,99.7%,112%,94.5%,71.9%,90.9%,20.1%,130%,103%,85.6%,95.5%,91.1%,,131%
CC1(C)Oc2cc3oc(=O)ccc3cc2C[C@@H]1OCCOS(=O)(=O)c1ccc(C#N)cc1,91.8%,87.8%,105%,93%,77.8%,92.5%,100%,,103%,,94.5%,,89.2%,87.7%,96.6%,84.2%,98.4%,91.4%,93.6%
